Data as given in PubChem BioAssay (Tox21).
Where “and” joins values, the source holds several entries; their conditions need not be identical. Identical values can stand only once. Results filed as inconclusive are left out. Some structures have more than one record in an assay (separate samples or runs), and their calls can disagree. Calls of active or inactive are those of the source. Unless noted, calls follow the shape of the full dose curve.

What was measured:
[1] = qHTS assay to identify small molecule agonists of the sonic hedgehog signaling (Shh) pathway (AID 1259368);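 also: NIH/3T3-derived 3T3Gli1-Luc cells carrying a stable Gli1-driven firefly luciferase reporter; series mostly up to about 92 µM; nearly all actives have a fitted effect of over 15% in size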
In short: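 Quantitative high-throughput format using a Gli1-driven firefly luciferase reporter line derived from NIH/3T3 cells. After a 24 hr compound treatment at 37 C and 5% CO2, luminescence reported Gli1 response element activity.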

[2] = qHTS assay to identify small molecule antagonists of the sonic hedgehog signaling (Shh) pathway (AID 1259369); also: nearly all actives have a fitted effect of over 45% in size; also: potency is read from the fitted curve at half-maximal effect
In short: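 Stable Gli1-Luc reporter NIH/3T3 clone; quantitative HTS in stimulated mode with conditioned medium. Luminescence measured after 24hr compound treatment at 37 C.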

[3] = target: Estrogen receptor beta (Homo sapiens) (UniProt Q92731); assay: qHTS assay to identify small molecule agonists of the estrogen receptor beta (ER-beta) signaling pathway (AID 1259377; active = well fitted activation curve with a large enough effect in the signal ratio in the repeat runs, not every such curve was filed as active; the % refers to the signal ratio; also: potency is read from the fitted curve at half-maximal effect)
Sequence of Estrogen receptor beta (Homo sapiens) (Q92731 whole entry, looked up): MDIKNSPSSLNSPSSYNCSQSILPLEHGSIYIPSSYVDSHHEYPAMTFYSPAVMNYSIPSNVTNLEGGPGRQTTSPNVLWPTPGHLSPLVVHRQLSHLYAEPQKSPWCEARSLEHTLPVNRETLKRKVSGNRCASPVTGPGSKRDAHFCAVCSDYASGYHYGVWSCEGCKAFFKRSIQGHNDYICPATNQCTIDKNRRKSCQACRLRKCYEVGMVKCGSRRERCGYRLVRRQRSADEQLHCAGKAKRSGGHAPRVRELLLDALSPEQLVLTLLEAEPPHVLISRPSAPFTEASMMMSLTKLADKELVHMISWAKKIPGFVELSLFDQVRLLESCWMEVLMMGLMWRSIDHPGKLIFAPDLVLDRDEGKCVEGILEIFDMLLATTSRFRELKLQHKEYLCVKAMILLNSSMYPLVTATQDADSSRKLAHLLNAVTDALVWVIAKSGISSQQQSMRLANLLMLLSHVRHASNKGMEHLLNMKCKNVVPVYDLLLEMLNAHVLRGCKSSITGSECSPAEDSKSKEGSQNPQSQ
In short: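 ER-beta-UAS-bla HEK293T (GripTite) cells carrying a UAS-driven beta-lactamase reporter, in medium with 2% charcoal-stripped FBS, were exposed to compounds for 16 hr at 37C; LiveBLAzer B/G FRET substrate was then added and fluorescence read after 2 hours at room temperature.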

[4] = target: Estrogen receptor beta (Homo sapiens) (UniProt Q92731); assay: qHTS assay to identify small molecule antagonists of the estrogen receptor beta (ER-beta) signaling pathway (AID 1259378; active = well fitted inhibition curve with a large enough effect in the signal ratio in the repeat runs, not every such curve was filed as active; the % refers to the signal ratio; also: potency is read from the fitted curve at half-maximal effect)
In short: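 ER-beta-UAS-bla HEK293T cells in 2% charcoal-stripped FBS medium treated with compound plus 1nM final 17-beta-estradiol for 16 hr at 37C. Beta-lactamase reporter read by FRET substrate fluorescence after 2 hours at room temperature.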

[5] = qHTS assay to identify small molecule agonists of the androgen receptor (AR) signaling pathway in the presence of an antagonist - cell viability counter screen (AID 1259379; active = well fitted curve in the direction sought with a large enough effect in the repeat runs; an effect the other way counts as inactive or inconclusive;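 also: MDA-kb2 human breast cancer cells carrying an MMTV luciferase reporter; series mostly up to about 92 µM; nearly all actives have a fitted effect of over 25% in size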)
In short: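 Nilutamide-containing (3.0uM final) MDA-kb2 cultures, 3,000 cells/well, were treated with compounds across 15 concentrations. After 16 hr at 37C with no CO2, cell viability was determined by CellTiter-Fluor fluorescence in the luciferase assay wells.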

[6] = qHTS assay to identify small molecule agonists of the estrogen receptor beta (ER-beta) signaling pathway - cell viability counter screen (AID 1259380; active = well fitted curve in the direction sought with a large enough effect in the repeat runs; an effect the other way counts as inactive or inconclusive; also: nearly all actives have a fitted effect of over 30% in size; also: potency is read from the fitted curve at half-maximal effect)
In short: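 Steps: plate ER-beta-UAS-bla HEK293T cells, rest 6 hr; add compounds in DMSO; incubate 16 hr at 37C, 5% CO2; add FRET substrate 2 hr; add CellTiter-Glo, wait 30 min at room temperature; read luminescence.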

[7] = qHTS assay to identify small molecule antagonists of the estrogen receptor beta (ER-beta) signaling pathway - cell viability counter screen (AID 1259382; active = well fitted curve in the direction sought with a large enough effect in the repeat runs; an effect the other way counts as inactive or inconclusive; also: series mostly up to about 92 µM; nearly all actives have a fitted effect of over 55% in size)
In short: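 Viability is scored by CellTiter-Glo luminescence (30 min, room temperature) in ER-beta-UAS-bla HEK293T wells already read for reporter fluorescence. Compound exposure lasts 16 hr at 37C alongside 1nM 17-beta-estradiol in charcoal-stripped serum medium.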

[8] = target: Estrogen receptor (Homo sapiens) (UniProt P03372); assay: qHTS assay to identify small molecule agonists of the estrogen receptor alpha (ER-alpha) signaling pathway in the presence of an antagonist (AID 1259383); also: nearly all actives have a fitted effect of over 15% in size; also: potency is read from the fitted curve at half-maximal effect; as to activation: top concentration of the series differs between compounds
Sequence of Estrogen receptor (Homo sapiens) (P03372 whole entry, looked up): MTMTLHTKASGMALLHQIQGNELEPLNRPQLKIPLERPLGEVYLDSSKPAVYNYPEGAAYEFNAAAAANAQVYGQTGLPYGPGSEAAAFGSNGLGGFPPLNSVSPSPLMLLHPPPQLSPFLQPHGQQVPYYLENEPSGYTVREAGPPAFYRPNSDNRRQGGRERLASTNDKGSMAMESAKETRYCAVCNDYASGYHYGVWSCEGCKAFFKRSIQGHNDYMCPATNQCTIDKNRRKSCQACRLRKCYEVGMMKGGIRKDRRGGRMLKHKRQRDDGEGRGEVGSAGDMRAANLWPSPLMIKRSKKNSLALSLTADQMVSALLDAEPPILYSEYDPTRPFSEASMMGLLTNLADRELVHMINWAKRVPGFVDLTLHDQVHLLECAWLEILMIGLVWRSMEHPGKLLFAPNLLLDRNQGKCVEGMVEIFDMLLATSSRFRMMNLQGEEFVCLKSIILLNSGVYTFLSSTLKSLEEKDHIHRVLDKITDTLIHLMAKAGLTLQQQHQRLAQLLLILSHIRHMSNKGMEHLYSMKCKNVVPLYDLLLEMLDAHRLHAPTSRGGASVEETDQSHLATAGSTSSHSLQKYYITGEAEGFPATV
In short: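 Readout was ERE-driven luciferase luminescence in VM7Luc4E2 cells, which express full-length ER-alpha endogenously. Compounds were tested at 15 concentrations for 22hr alongside 10.0nM ICI-182,780 (final concentration).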

[9] = qHTS assay to identify small molecule agonists or antagonists of the thyroid stimulating hormone receptor (TSHR) signaling pathway - wild type cell line counter screen (AID 1259384)
In short: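 Wild-type Hek293 cells, 800/well, 18 h at 37C, then compound with Ro20-1724 for 30 min RT. cAMP by HTRF (cAMP-d2/anti-cAMP cryptate), 1 h RT, fluorescence read. 15 concentrations, triplicates.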

[10] = target: Androgen receptor (Homo sapiens) (UniProt P10275); assay: qHTS assay to identify small molecule agonists of the androgen receptor (AR) signaling pathway in the presence of an antagonist (AID 1259381); also: nearly all actives have a fitted effect of over 15% in size; also: potency is read from the fitted curve at half-maximal effect
Sequence of Androgen receptor (Homo sapiens) (P10275 whole entry, looked up): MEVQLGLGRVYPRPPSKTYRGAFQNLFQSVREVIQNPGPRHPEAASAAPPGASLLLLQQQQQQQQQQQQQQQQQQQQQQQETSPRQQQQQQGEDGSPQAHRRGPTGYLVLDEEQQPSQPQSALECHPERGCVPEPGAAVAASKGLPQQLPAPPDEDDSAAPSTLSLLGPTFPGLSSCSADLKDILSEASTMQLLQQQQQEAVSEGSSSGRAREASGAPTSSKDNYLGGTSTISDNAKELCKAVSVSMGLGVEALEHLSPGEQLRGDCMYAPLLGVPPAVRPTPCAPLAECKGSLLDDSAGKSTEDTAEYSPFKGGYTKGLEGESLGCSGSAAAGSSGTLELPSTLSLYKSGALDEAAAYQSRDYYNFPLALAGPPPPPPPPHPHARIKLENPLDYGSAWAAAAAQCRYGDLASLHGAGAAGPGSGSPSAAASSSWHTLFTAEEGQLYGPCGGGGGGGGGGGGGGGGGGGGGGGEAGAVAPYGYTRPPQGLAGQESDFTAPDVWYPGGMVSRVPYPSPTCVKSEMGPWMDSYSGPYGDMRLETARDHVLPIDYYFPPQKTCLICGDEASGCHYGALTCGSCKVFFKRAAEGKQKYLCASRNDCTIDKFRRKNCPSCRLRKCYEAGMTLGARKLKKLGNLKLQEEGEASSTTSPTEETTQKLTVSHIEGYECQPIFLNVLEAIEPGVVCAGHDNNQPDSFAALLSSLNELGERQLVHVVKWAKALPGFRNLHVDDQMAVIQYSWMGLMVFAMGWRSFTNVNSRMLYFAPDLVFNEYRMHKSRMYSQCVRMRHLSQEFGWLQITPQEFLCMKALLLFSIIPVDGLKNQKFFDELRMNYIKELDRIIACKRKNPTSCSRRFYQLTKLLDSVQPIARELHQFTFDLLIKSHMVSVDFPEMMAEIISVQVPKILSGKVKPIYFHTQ
In short: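 Reporter-gene luminescence from MDA-kb2 cells exposed 16hr at 37C (0% CO2) to 15-point compound titrations with 3.0uM final nilutamide as AR antagonist.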

Measured: Potency

O=C(O)c1ccc(S(=O)(=O)N(Cl)Cl)cc1
not listed: [10]
inactive: all other assays above

Cc1ccc([N+](=O)[O-])cc1S(=O)(=O)O
inactive: all assays above

CCCCCC(=O)O
inactive: all assays above

CC(C)(C)c1cc(Cc2cc(C(C)(C)C)c(O)c(C(C)(C)C)c2)cc(C(C)(C)C)c1O
not listed: [10]
inactive: all other assays above

CC(C)OP(=O)(CP(=O)(OC(C)C)OC(C)C)OC(C)C
inactive and 1.19 µM (active): [2]
not listed: [9] | [10]
inactive: all other assays above

COc1ccc(N)c(C)c1
not listed: [10]
inactive: all other assays above

C=C(C)C(=O)OCC(C)C
619 nM (active) and inactive: [2]
not listed: [10]
inactive: all other assays above

COc1ccccc1OCC(O)CO (stereo not given)
not listed: [8]
inactive: all other assays above

CCCCCCCCCCCCCCCCO
not listed: [10]
inactive: all other assays above

CNC(=S)N(C)C
not listed: [9] | [10]
inactive: all other assays above

CN/C(=C\[N+](=O)[O-])NCCSCc1csc(CN(C)C)n1
not listed: [8]
inactive: all other assays above

CC(C)CC(=O)CC(C)CC(C)C (stereo not given)
not listed: [8]
inactive: all other assays above

CCCCCCCCCCCCCCCC(=O)OC(C)C
not listed: [8] | [9] | [10]
inactive: all other assays above

OCc1ccccc1
inactive: all assays above

CC(=O)CC(C)(C)O
inactive: all assays above

NCCNCCN
not listed: [8] | [9] | [10]
inactive: all other assays above

C[C@]12CCC(=O)C=C1CC[C@@H]1[C@@H]2[C@@H](O)C[C@@]2(C)[C@H]1CC[C@]2(O)C(=O)CO
active: [10] 246 nM and 150 nM
not listed: [8]
inactive: all other assays above

NCCN1CCNCC1
not listed: [10]
inactive: all other assays above

CC(C)(C#N)c1cc(Cn2cncn2)cc(C(C)(C)C#N)c1
not listed: [8] | [9] | [10]
inactive: all other assays above

CCNc1ccccc1
not listed: [8]
inactive: all other assays above

CCNC(=S)NCC
not listed: [10]
inactive: all other assays above

CCCCCCCO
not listed: [10]
inactive: all other assays above

CC(CCl)OP(=O)(OC(C)CCl)OC(C)CCl (stereo not given)
not listed: [10]
inactive: all other assays above

Cc1ccc(C(C)C)c(O)c1
not listed: [9] | [10]
inactive: all other assays above

Cc1ccc(S(=O)(=O)N=C=O)cc1
6 µM (active) and inactive: [2]
not listed: [10]
inactive: all other assays above

O=c1[nH]cnc2[nH]ncc12
22.2 µM (active) and inactive: [4]
not listed: [9] | [10]
inactive: all other assays above

CC(CCO)CC(C)(C)C (stereo not given)
inactive: all assays above

COc1ccc([N+](=O)[O-])cc1N
not listed: [9] | [10]
inactive: all other assays above

CCCCCCCCCCCC(=O)OC
not listed: [10]
inactive: all other assays above

CC(=O)OC1CC(C)OC(C)O1 (stereo not given)
not listed: [8] | [9] | [10]
inactive: all other assays above

CCO[Si](CCC#N)(OCC)OCC
not listed: [9] | [10]
inactive: all other assays above

CC(=O)OCc1ccco1
1.53 µM (active) and inactive: [2]
not listed: [10]
inactive: all other assays above

CC(C)CC(C)O (stereo not given)
not listed: [10]
inactive: all other assays above

CC(=O)OCc1ccccc1
139 nM (active) and inactive: [8]
inactive: all other assays above

CC(=O)Oc1ccc(C)cc1
not listed: [9]
inactive: all other assays above

CSc1ccc(Cl)cc1
inactive: all assays above

O=C(O)Cn1c(=O)n(Cc2ccc(Br)cc2F)c(=O)c2ccc(Cl)cc21
inactive: all assays above

CCCCOC(=O)c1ccc(N)cc1
not listed: [4] | [10]
inactive: all other assays above

CN(C)c1ccc(Cc2ccc(N(C)C)cc2)cc1
not listed: [8] | [10]
inactive: all other assays above

COCCOC(=O)c1ccccc1C(=O)OCCOC
not listed: [8] | [10]
inactive: all other assays above

COc1ccc(CCC(C)=O)cc1
not listed: [8] | [10]
inactive: all other assays above

C[C@]12CC[C@@H]3c4ccc(O)cc4CC[C@H]3[C@@H]1C[C@@H](O)[C@@H]2O
inactive: [1] | [5] | [7] | [9]
active: [2] 13.7 µM and 5.96 µM | [3] 4.3 nM and 3 nM

CN(C)CCOC(=O)COc1ccc(Cl)cc1
not listed: [8] | [10]
inactive: all other assays above

CCc1ccccc1CC
not listed: [10]
inactive: all other assays above

C=C(C)[C@H]1CC=C(C)C(=O)C1
not listed: [8] | [10]
inactive: all other assays above

CCOC(=O)n1ccn(C)c1=S
not listed: [10]
inactive: all other assays above

CN(C)c1ccc(O)c2c1C[C@H]1C[C@H]3[C@H](N(C)C)C(=O)C(C(N)=O)=C(O)[C@@]3(O)C(=O)C1=C2O
inactive and 2.66 µM (active): [8]
86.3 µM (active) and inactive: [6]
not listed: [10]
inactive: all other assays above

Brc1ccc(Br)c(Br)c1
not listed: [3] | [10]
inactive: all other assays above

C=CC[N+](C)(C)CC=C
not listed: [8] | [10]
inactive: all other assays above

C=CCc1ccc(OC)c(OC)c1
not listed: [8] | [10]
inactive: all other assays above

c1ccc2c(c1)Cc1ccccc1-2
not listed: [10]
inactive: all other assays above

C=CC(C)CCCC(C)(C)O (stereo not given)
54.4 µM (active) and inactive: [3]
not listed: [10]
inactive: all other assays above
